Assay in all cases: pooled miR-30 sensor sort-seq; sequence = guide strand
Common to all, as to conditions: shRNA

Experiment [1] concerns the target C1orf114.
Experiment [2] has as its target C1orf115.
The target in experiment [3] is C1orf109.
Experiment [4] concerns the target C1orf106.
Experiment [5] addresses C1orf64.
Experiment [6] has as its target C20orf112.
Experiment [7] deals with C20orf54.
For experiment [8], the target named is C1orf61.
Experiment [9] has as its target C1orf84.

This is an account of results in the OligoGym collection.
Further: reference of the scale not given here.

For TTTTCTTTTGCAACCACGCTTT, the sensor-assay potency score (higher = more potent) in experiment [1] was -0.00106. In turn, TTCCTCCGGTACCTCTTCCTGG returned a sensor-assay potency score (higher = more potent) in experiment [2] of -1.14. For TTCTAGTGGAGGAACTTCCAAA, the sensor-assay potency score (higher = more potent) in experiment [1] is -0.899. In [3], TATCTTGTACAAGATCCTGGTG had a sensor-assay potency score (higher = more potent) of -0.3. The sequence TTGAAAAATATCTATACCCTTT returned a sensor-assay potency score (higher = more potent) in experiment [3] of -0.465. In turn, TGACAAAAGACACAAAACCAGG gave a sensor-assay potency score (higher = more potent) in [3] of -1.47.

For the sequence TTCTTTAGAAACATCAGGGTTC, in experiment [3], the sensor-assay potency score (higher = more potent) was determined as 0.139. TAGATGAAGGCAGCAGACCTTG: in [3], the sensor-assay potency score (higher = more potent) was -1.04. In [4], TTGAGCTCCTCGGACACGGCGG had a sensor-assay potency score (higher = more potent) of -0.833. In turn, TTTTCTCTTCCAAATATGCTGT registered a sensor-assay potency score (higher = more potent) in [2] of -0.444. As to TTTCTCTTCAGGTACGACTTTC, the sensor-assay potency score (higher = more potent) in experiment [3] was -0.727. On to TTCTTGTCCAAAATCATTGGAA, for which the sensor-assay potency score (higher = more potent) in experiment [1] is -0.446. Sequence TTTAGGTCCACAATAGAGGAAA registered a sensor-assay potency score (higher = more potent) in experiment [3] of -1.1. Consider TACTATGTCATTCTCTCTCTTT, for which the sensor-assay potency score (higher = more potent) in [1] is -0.145. For TAGCTGAGGACACAGCCACTTG, in experiment [4], the sensor-assay potency score (higher = more potent) was -1.67. TAAATAGACACTGAAAAGGTAT: the sensor-assay potency score (higher = more potent) in experiment [3] is -0.303. TTTGTAGTTCTTTCTGTCGAGG showed a sensor-assay potency score (higher = more potent) in [1] of -0.841. Regarding TTTTTAAAAAAAGACAACCTAA, the sensor-assay potency score (higher = more potent) in experiment [3] is -0.867. Sequence TTAGCTTCTAGTCGGAGCTGTC gave a sensor-assay potency score (higher = more potent) in experiment [1] of -0.331. In experiment [2], TTGAGGAATAAACAGCTCCTTA had a sensor-assay potency score (higher = more potent) of -1.12. Take TTCTCCATAATATATCTCCTTA: the sensor-assay potency score (higher = more potent) in experiment [1] was -0.58.

TTCTCTTCCAAATATGCTGTGT displayed a sensor-assay potency score (higher = more potent) in [2] of -0.325. Turning to TTATTGAAGTATTTAGCACTAA, the sensor-assay potency score (higher = more potent) in [4] was -0.34.

Regarding TCTGACTCTAGTAACATCCTCT, the sensor-assay potency score (higher = more potent) in [2] amounted to 0.697. In [4], TAAGCCGCTCCGATCCTGCGGC showed a sensor-assay potency score (higher = more potent) of -0.585.

TTGGTTAATATTCTCTTCCTTC: the sensor-assay potency score (higher = more potent) in [1] was -0.217.

TTCTTGATTCTGTAGAAGCTTG: the sensor-assay potency score (higher = more potent) in experiment [1] was -0.732. TGTAAGTCTTCATTGGTGGGGT displayed a sensor-assay potency score (higher = more potent) in experiment [5] of 0.329. Consider TTTCAGTGAGTCCTTGACTGTT, for which, in experiment [5], the sensor-assay potency score (higher = more potent) was -0.901. In experiment [6], TTTCTTGTCTCGCTCTCACAGG returned a sensor-assay potency score (higher = more potent) of -0.96. For TTCTTGTCTCGCTCTCACAGGC, the sensor-assay potency score (higher = more potent) in [6] was -0.87. As to ATGTAAGTCTTCATTGGTGGGG, the sensor-assay potency score (higher = more potent) in experiment [5] is -0.782. On to TTATCTGCTTGTCTTGTAGAAG, for which the sensor-assay potency score (higher = more potent) in [7] is -1.04. In turn, TAAGTCTTCATTGGTGGGGTGA came in with a sensor-assay potency score (higher = more potent) in [5] of -0.373. In experiment [8], TATAGATCTTGGTTAGACATGG showed a sensor-assay potency score (higher = more potent) of -0.143. The sequence TTGACTGTGGAGGTTCTGCGGG gave a sensor-assay potency score (higher = more potent) in [6] of -0.683. With TTCCCCACAGAACACGATGTAA, in experiment [5], the sensor-assay potency score (higher = more potent) was -1.15. In experiment [6], ATCGTCGTCATCATCTGCCGTC came in with a sensor-assay potency score (higher = more potent) of -0.187.

Regarding TTGCAGAAGTCCGCGGACGAGA, the sensor-assay potency score (higher = more potent) in [7] is -1.3.

As to TTTCATGCTGAGGTCCGTGGGC, in [6], the sensor-assay potency score (higher = more potent) was -0.763. Turning to TTCAGTGAGTCCTTGACTGTTC, in experiment [5], the sensor-assay potency score (higher = more potent) came to 0.426. With TAGATCTCTAGACGCATCCGCT, in [6], the sensor-assay potency score (higher = more potent) amounted to 0.0864. In the case of TTCATCTTGTCATTGTCCTCAT, the sensor-assay potency score (higher = more potent) in experiment [6] amounted to 0.226. AAGTTGAAGACCTCACAGGCGC had a sensor-assay potency score (higher = more potent) in experiment [5] of -0.73.

In the case of TTTCATTAACAGGAACACCTGC, the sensor-assay potency score (higher = more potent) in experiment [9] came out at 0.405.

TTGGTGCAGATGACTGAGGAAC returned a sensor-assay potency score (higher = more potent) in [9] of -1.39. TTACATAGATCTCAGGCTGGAA returned a sensor-assay potency score (higher = more potent) in experiment [9] of -0.261. Take TTGAAGACCTCACAGGCGCAGC: in experiment [5], the sensor-assay potency score (higher = more potent) is -1.07.

ATTGTCCTCATGGTCATCGTGG registered a sensor-assay potency score (higher = more potent) in experiment [6] of -0.617. In the case of TCAATAACAAAAGTCAGGTGAG, the sensor-assay potency score (higher = more potent) in experiment [5] was -0.224. Turning to TTGTCTCGCTCTCACAGGCAGC, the sensor-assay potency score (higher = more potent) in experiment [6] is -1.65. TTCATCTGCAGAGCGCAGCAGG returned a sensor-assay potency score (higher = more potent) in experiment [6] of -0.526. In turn, TAGCCTCGGGAACCTCCTGGGG had a sensor-assay potency score (higher = more potent) in experiment [5] of -1.66.

TTCATTAACAGGAACACCTGCC had a sensor-assay potency score (higher = more potent) in [9] of 0.858.

Turning to ATTGGTGGGGTGACAAGCCCTC, the sensor-assay potency score (higher = more potent) in experiment [5] is -0.204. TATCTCAGTGACATTGACGCAG showed a sensor-assay potency score (higher = more potent) in experiment [7] of 0.229.

In turn, ATTAACAGGAACACCTGCCCAG came in with a sensor-assay potency score (higher = more potent) in [9] of 0.146. On the same count and under the same terms, then TTAACAGGAACACCTGCCCAGC, with -1.3. Take TTACTCTCCAACTAGTGGGCTT: the sensor-assay potency score (higher = more potent) in experiment [7] was -0.23. In experiment [6], TCGTCATCATCTGCCGTCGGGG came in with a sensor-assay potency score (higher = more potent) of -1.61.
